The supplement of paper PMC8728848
About 410 targets per protein were measured; listed, in parts, are those with the strongest signals and a random draw of the rest.

Tests used:
Experiment in all cases: glycan array binding signal (z-score within array); higher = stronger binding
Conditions in all cases: glycan notation: IUPAC condensed, linker removed
[1] = biological target: Fuc(a1-2)Gal(b1-3)[Fuc(a1-4)]GlcNAc(b1-2)Man(a1-3)[Fuc(a1-2)Gal(b1-3)[Fuc(a1-4)]GlcNAc(b1-2)Man(a1-3)]Man(b1-4)GlcNAc(b1-4)GlcNAc
Procedure, shortened: (§1)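 Glycan array data came from 3228 arrays in the Consortium for Functional Glycomics database, and only arrays with an available protein sequence were kept. Glycan names were put into IUPAC-condensed notation, and columns mapping to the same glycan were averaged. The binding signal is a within-array Z-score, averaged across arrays of one protein sequence run at different concentrations or buffers and across linkers. A negative Z-score can be read as non-binding.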

[2] = biological target: Fuc(a1-2)Gal(b1-4)GlcNAc(b1-2)Man(a1-3)[Fuc(a1-2)Gal(b1-4)GlcNAc(b1-2)Man(a1-6)]Man(b1-4)GlcNAc(b1-4)[Fuc(a1-6)]GlcNAc
Procedure, shortened: as §1

[3] = biological target: Fuc(a1-2)Gal(b1-4)GlcNAc(b1-3)Gal(b1-4)GlcNAc
Procedure, shortened: as §1

[4] = biological target: Fuc(a1-2)Gal(b1-4)GlcNAc(b1-6)GalNAc
Procedure, shortened: as §1

[5] = biological target: Fuc(a1-2)Gal(b1-4)[Fuc(a1-3)]GlcNAc
Procedure, shortened: as §1

Fuc(a1-2)[Gal(a1-3)]Gal = biological target: Fuc(a1-2)[Gal(a1-3)]Gal
Procedure, shortened: as §1

[6] = biological target: Fuc(a1-2)[Gal(a1-4)]Gal(b1-4)GlcNAc
Procedure, shortened: as §1

[7] = biological target: Fuc(a1-2)[GalNAc(a1-3)]Gal(b1-3)GlcNAc(b1-2)Man(a1-3)[Fuc(a1-2)[GalNAc(a1-3)]Gal(b1-3)GlcNAc(b1-2)Man(a1-6)]Man(b1-4)GlcNAc(b1-4)GlcNAc
Procedure, shortened: as §1

[8] = biological target: Fuc(a1-2)[GalNAc(a1-3)]Gal(b1-4)GlcNAc(b1-3)Gal(b1-4)GlcNAc
Procedure, shortened: as §1

[9] = biological target: Fuc(a1-2)[GalNAc(a1-3)]Gal(b1-4)GlcNAc(b1-3)GalNAc
Procedure, shortened: as §1

Fuc(a1-3)GlcNAc = biological target: Fuc(a1-3)GlcNAc
Procedure, shortened: as §1

[10] = biological target: Fuc(a1-3)[Gal(b1-4)]GlcNAc(b1-2)Man(a1-3)[Fuc(a1-3)[Gal(b1-4)]GlcNAc(b1-2)Man(a1-6)]Man(b1-4)GlcNAc(b1-4)GlcNAc
Procedure, shortened: as §1

[11] = biological target: Fuc(a1-3)[GalNAc(b1-4)]GlcNAc
Procedure, shortened: as §1

Fuc(b1-3)GlcNAc = biological target: Fuc(b1-3)GlcNAc
Procedure, shortened: as §1

[12] = biological target: Gal(a1-4)Gal(b1-4)GlcNAc(b1-2)Man(a1-3)[Gal(a1-4)Gal(b1-4)GlcNAc(b1-2)Man(a1-6)]Man(b1-4)GlcNAc(b1-4)GlcNAc
Procedure, shortened: as §1

Gal(a1-6)Glc = biological target: Gal(a1-6)Glc
Procedure, shortened: as §1

Gal(b1-2)Gal = biological target: Gal(b1-2)Gal
Procedure, shortened: as §1

[13] = biological target: Gal(b1-3)GlcNAc(b1-2)Man(a1-3)[Gal(b1-3)GlcNAc(b1-2)Man(a1-6)]Man(b1-4)GlcNAc(b1-4)[Fuc(a1-6)]GlcNAc
Procedure, shortened: as §1

[14] = biological target: Gal(b1-3)GlcNAc(b1-2)[Gal(b1-3)GlcNAc(b1-6)]Man(a1-6)[Gal(b1-3)GlcNAc(b1-2)Man(a1-3)]Man(b1-4)GlcNAc(b1-4)GlcNAc
Procedure, shortened: as §1

[15] = biological target: Gal(b1-3)[Fuc(a1-4)]GlcNAc(b1-3)Gal(b1-4)[Fuc(a1-3)]GlcNAc
Procedure, shortened: as §1

[16] = biological target: Gal(b1-3)[Fuc(a1-4)]GlcNAc(b1-6)GalNAc
Procedure, shortened: as §1

[17] = biological target: Gal(b1-3)[GlcNAc(b1-6)]GalNAc
Procedure, shortened: as §1

Gal(b1-4)Glc = biological target: Gal(b1-4)Glc
Procedure, shortened: as §1

[18] = biological target: Gal(b1-4)GlcNAc(b1-2)Man(a1-3)[Gal(b1-4)GlcNAc(b1-2)Man(a1-6)][GlcNAc(b1-4)]Man(b1-4)GlcNAc(b1-4)[Fuc(a1-6)]GlcNAc
Procedure, shortened: as §1

[19] = biological target: Gal(b1-4)GlcNAc(b1-2)[Gal(b1-4)GlcNAc(b1-4)]Man(a1-3)[GlcNAc(b1-4)][Gal(b1-4)GlcNAc(b1-2)[Gal(b1-4)GlcNAc(b1-6)]Man(a1-6)]Man(b1-4)GlcNAc(b1-4)GlcNAc
Procedure, shortened: as §1

[20] = biological target: Gal(b1-4)GlcNAc(b1-2)[Gal(b1-4)GlcNAc(b1-6)]Man(a1-6)[GlcNAc(b1-4)][Gal(b1-4)GlcNAc(b1-2)Man(a1-3)]Man(b1-4)GlcNAc(b1-4)GlcNAc
Procedure, shortened: as §1

[21] = biological target: Gal(b1-4)GlcNAc(b1-3)Gal(b1-4)GlcNAc(b1-2)Man(a1-3)[Gal(b1-4)GlcNAc(b1-3)Gal(b1-4)GlcNAc(b1-2)Man(a1-6)]Man(b1-4)GlcNAc(b1-4)GlcNAc
Procedure, shortened: as §1

[22] = biological target: Gal(b1-4)GlcNAc(b1-3)Gal(b1-4)GlcNAc(b1-2)[Gal(b1-4)GlcNAc(b1-3)Gal(b1-4)GlcNAc(b1-6)]Man(a1-6)[Gal(b1-4)GlcNAc(b1-3)Gal(b1-4)GlcNAc(b1-2)Man(a1-3)]Man(b1-4)GlcNAc(b1-4)[Fuc(a1-6)]GlcNAc
Procedure, shortened: as §1

[23] = biological target: Gal(b1-4)GlcNAc(b1-3)Gal(b1-4)GlcNAc(b1-3)Gal(b1-4)GlcNAc
Procedure, shortened: as §1

[24] = biological target: Gal(b1-4)GlcNAc(b1-3)Gal(b1-4)GlcNAc(b1-3)Gal(b1-4)GlcNAc(b1-2)[Gal(b1-4)GlcNAc(b1-3)Gal(b1-4)GlcNAc(b1-3)Gal(b1-4)GlcNAc(b1-6)]Man(a1-6)[Gal(b1-4)GlcNAc(b1-3)Gal(b1-4)GlcNAc(b1-3)Gal(b1-4)GlcNAc(b1-2)Man(a1-3)]Man(b1-4)GlcNAc(b1-4)[Fuc(a1-6)]GlcNAc
Procedure, shortened: as §1

B1: Clone646PsrP (Streptococcus pneumoniae) (protein)
chain: MDHHHHHHHHASENLYFQGAPAINASLNIAKSETKVYTGEGVDSVYRVPIYYKLKVTNDGSKLTFTYTVTYVNPKTNDLGNISSMRPGYSIYNSGTSTQTMLTLGSDLGKPSGVKNYITDKNGRQVLSYNTSTMTTQGSGYTWGNGAQMNGFFAKKGYGLTSSWTVPITGTDTSFTFTPYAARTDRIGINYFNGGGKVVESSTTSQSLSQSKSLSVSAS
glycan array binding signal (z-score) [1]: 1.88 | glycan array binding signal (z-score) [2]: 0.523 | glycan array binding signal (z-score) [3]: -0.74 | glycan array binding signal (z-score) [4]: 2.58 | glycan array binding signal (z-score) [5]: 0.085 | glycan array binding signal (z-score) (Fuc(a1-2)[Gal(a1-3)]Gal): -0.314 | glycan array binding signal (z-score) [6]: 0.495 | glycan array binding signal (z-score) [7]: -0.761 | glycan array binding signal (z-score) [8]: -0.638 | glycan array binding signal (z-score) [9]: 0.378 | glycan array binding signal (z-score) (Fuc(a1-3)GlcNAc): 0.18 | glycan array binding signal (z-score) [10]: -0.096 | glycan array binding signal (z-score) [11]: 0.979 | glycan array binding signal (z-score) (Fuc(b1-3)GlcNAc): 1.31 | glycan array binding signal (z-score) [12]: -0.434 | glycan array binding signal (z-score) (Gal(a1-6)Glc): 0.015 | glycan array binding signal (z-score) (Gal(b1-2)Gal): 2.94 | glycan array binding signal (z-score) [13]: -0.421 | glycan array binding signal (z-score) [14]: 9.03 | glycan array binding signal (z-score) [15]: -0.797 | glycan array binding signal (z-score) [16]: -0.757 | glycan array binding signal (z-score) [17]: 0.41 | glycan array binding signal (z-score) (Gal(b1-4)Glc): 0.581 | glycan array binding signal (z-score) [18]: -0.984 | glycan array binding signal (z-score) [19]: -0.776 | glycan array binding signal (z-score) [20]: -0.887 | glycan array binding signal (z-score) [21]: 0.169 | glycan array binding signal (z-score) [22]: -0.263 | glycan array binding signal (z-score) [23]: -0.913 | glycan array binding signal (z-score) [24]: -0.442
